The supplement of paper PMC8387472
Where a name gives a salt, the structure may show the parent alone. ± gives the standard deviation of the averaged measurements.

These compounds were tested on mESC LDLR-Dup GFP reporter (SpCas9 MH-deletion repair) (assay: fraction of GFP+ cells relative to DMSO control (fold change); higher = more MH-deletion repair to in-frame LDLR (or more editing)). Conditions: 2 µM; 7 days post-transfection.

Compound | fraction of GFP+ cells
O=C(NO)c1cccc(C(=O)NCCc2ccccc2)c1 | 0.743 ± 0.17
Cc1nc(=O)c2cc(CN(C)c3ccc(C(=O)N[C@@H](CCC(=O)O)C(=O)O)s3)ccc2[nH]1 [Raltitrexed] | 2.3 ± 1
Cc1ncc([N+](=O)[O-])n1CCO [Metronidazole] | 0.96 ± 0.35
N#CSc1cc(SC#N)c(N)nc1N | 1.23 ± 0.14
N#Cc1cnc(Nc2cc(NC[C@H]3CNCCO3)c(C(F)(F)F)cn2)cn1 | 1.18 ± 0.1
Cc1cc(N2C[C@@H](C)N[C@@H](C)C2)ncc1-c1ccc(-c2nc3c(ccn3C)c(=O)[nH]2)cc1 | 0.927 ± 0.33
C[C@]1(c2nc3c(C(N)=O)cccc3[nH]2)CCCN1 [Veliparib (ABT-888)] | 0.657 ± 0.19
Nc1nc(OCC2CCCCC2)c2[nH]cnc2n1 | 0.88 ± 0.14
O=C(O)c1cc(=O)[nH]c(=O)[nH]1 [Orotic acid (6-Carboxyuracil)] | 0.847 ± 0.26
C#CCC(Cc1cnc2nc(N)nc(N)c2n1)c1ccc(C(=O)N[C@@H](CCC(=O)O)C(=O)O)cc1 (stereo not given in full) [Pralatrexate] | 1.43 ± 0.46
O=C(Nc1ccc(Cl)cc1)C1CCCN(C(=O)c2cccc(-c3ccco3)c2)C1 (stereo not given) | 0.756 ± 0.13
CCn1cc(C(=O)O)c(=O)c2cc(F)c(N3CCNCC3)nc21 [Enoxacin] | 1.04 ± 0.096
COc1cc2ncnc(-n3nc(-c4ccccn4)nc3N)c2cc1OC | 0.973 ± 0.34
COc1c(N2C[C@@H]3CCCN[C@@H]3C2)c(F)cc2c(=O)c(C(=O)O)cn(C3CC3)c12 [Moxifloxacin HCl] | 0.624 ± 0.29
COc1cc(Cc2cnc(N)nc2N)cc(OC)c1OC [Trimethoprim] | 0.773 ± 0.079
O=C(NCc1cccc(O)c1)Nc1nc(-c2ccncc2)cs1 | 1.11 ± 0.49
CNC(=O)c1nn(C)c2c1C(C)(C)Cc1cnc(Nc3ccc(N4CCN(C)CC4)cc3)nc1-2 | 0.352 ± 0.06
CC1=C(/C=C/C(C)=C/C=C/C(C)=C/C(=O)O)C(C)(C)CCC1 [Tretinoin] | 0.923 ± 0.026
Nc1nc(=O)c2c([nH]1)NC[C@H](CNc1ccc(C(=O)N[C@@H](CCC(=O)O)C(=O)O)cc1)N2C=O [Calcium Levofolinate] | 1.1 ± 0.47
CCCCCCCCCCCCCC(=S)NCCCC[C@H](NC(=O)OCc1ccccc1)C(=O)Nc1ccccc1 [Thiomyristoyl] | 0.948 ± 0.9

Compound | fraction of GFP+ cells
CC(C)c1cnn2c(NCc3ccccc3)cc(NCCCCCCN)nc12 | 1.07 ± 0.18
O=C(COc1cccc2c(=O)[nH]ccc12)c1ccccc1 | 0.936 ± 0.095
O=c1c(O)c(-c2ccc(O)c(O)c2)oc2cc(O)ccc12 [Fisetin] | 1.39 ± 0.39
N#Cc1ccc(COC[C@H]2O[C@@H](n3c(NCc4ccc(Cl)c(Cl)c4)nc4c(N)ncnc43)[C@H](O)[C@@H]2O)cc1 | 1.89 ± 0.17
CCCC(CCC)C(=O)O [Valproic acid sodium salt (Sodium valproate)] | 0.849 ± 0.18
C[C@H](Oc1cc(-c2cnn(C3CCNCC3)c2)cnc1N)c1c(Cl)ccc(F)c1Cl [(S)-crizotinib] | 0.94 ± 0.18
Cc1ccc(C)c(OCCCC(C)(C)C(=O)O)c1 [Gemfibrozil] | 1.46 ± 0.29
O=C(O)CCCc1ccccc1 [Sodium Phenylbutyrate] | 0.708 ± 0.082
Cc1ccc(CNc2ncnc3ccc(-c4ccc(CO)o4)cc23)o1 | 1.08 ± 0.19
CN(Cc1cnc2nc(N)nc(N)c2n1)c1ccc(C(=O)N[C@@H](CCC(=O)O)C(=O)O)cc1 [Methotrexate] | 1.53 ± 0.28
COc1cccc2c1c(O)c(C(=O)N(C)c1ccc(C(F)(F)F)cc1)c(=O)n2C [Tasquinimod] | 0.837 ± 0.12
CC(ONC(=O)c1cc(C(F)(F)F)cc(C(F)(F)F)c1)C(=O)Nc1ccc(Cl)cc1 (stereo not given) | 0.994 ± 0.12
Cn1cc(-c2cnn3c(N)c(Br)c([C@@H]4CCCNC4)nc23)cn1 | 0.689 ± 0.069
CCCCCCCCC/C(=C\C1=C(C)C(=O)C(OC)=C(OC)C1=O)C(=O)O | 1.19 ± 0.5
CCc1nc(N)nc(N)c1-c1ccc(Cl)cc1 [Pyrimethamine] | 1.5 ± 1.2
CNC1CCCN(c2c(F)cc3c(=O)c(C(=O)O)cn(C4CC4)c3c2OC)C1 (stereo not given) [Balofloxacin] | 0.978 ± 0.15
O=C(O)c1ccc2c(c1)nc(Nc1cccc(Cl)c1)c1ccncc12 [Silmitasertib (CX-4945)] | 0.655 ± 0.32
CN(C)Cc1ccc(-c2nc3cccc4c3n2CCNC4=O)cc1 | 0.517 ± 0.015
CC(=O)NCC(=O)N1[C@@H]2CC[C@H]1c1ccc(Nc3ncc(C(F)(F)F)c(NC4CCC4)n3)cc12 | 1.27 ± 0.73
CC1=CC(=O)c2ccccc2C1=O [Menadione] | 1.27 ± 0.36
